Assay [1] is described as follows: Cytometry Cell-Based qHTS for Inhibitors of the mTORC1 Signaling Pathway in MEF cells (AID 2668). Note: potency is the fitted concentration of half-maximal effect. A digest of the protocol:
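Pathway inhibition in WT Tsc2-rescued Tsc2-/-, p53-/- MEFs is measured as the Alexa-488 phospho-rpS6 to propidium iodide intensity ratio after 24 hrs of compound at 37 degree Celsius. PI-stained cell number gives viability.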
(Quantitative high-throughput screening tests each substance at several concentrations.)

Assay [2] deals with Ubiquitin carboxyl-terminal hydrolase 2 (Homo sapiens) (UniProt O75604). The experiment in a line: qHTS Validation Assay for Inhibitors of Ubiquitin-specific Protease USP2a Using CHOP2 as the Reporter (AID 463106). A digest of the protocol:
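USP2 core (10 nM final) was preincubated with compound 30 min at RT in pH 8.0 Tris/CaCl2/beta-ME/CHAPS buffer. Ub-CHOP2 and reporter substrate (25 nM final each) were then added, with fluorescence (Ex 485/Em 531) read after 60 min. Data were normalized to NEM full inhibition and fitted to concentration-response curves.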

Assay [3] has as its target DNA polymerase III PolC-type (Bacillus subtilis (strain 168)) (UniProt P13267). The experiment in a line: qHTS Validation Assay for the Inhibitors of DNA Replication in Gram-Positive Bacteria (AID 485295).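 Note: reconstituted holoenzyme with PolC plus beta clamp SSB and primase; PicoGreen fluorescence of double-stranded DNA made on primed circular M13 template; series mostly up to about 57 µM.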 A digest of the protocol:
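Primed replication of single-stranded M13Gori by a four-protein B. subtilis holoenzyme is measured at room temperature. Double-stranded product is quantified by PicoGreen fluorescence after an EDTA stop; inhibition is scaled between DMSO and EDTA controls.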

Assay [4] addresses Beta-2 adrenergic receptor (Homo sapiens) (UniProt P07550). The assay is described as follows: qHTS validation assay of beta-arrestin-biased ligands of beta2-adrenergic receptor (AID 485366). A digest of the protocol: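 Luminescence from a tTA-responsive luciferase, induced when recombinant beta-arrestin is recruited to recombinant beta2-AR, served as the agonism signal. Cells were exposed to compound for 18 hr at 37 degrees C; titrations spanned up to 46 microM.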

Assay [5] deals with ATP-dependent 6-phosphofructokinase (Trypanosoma brucei brucei) (UniProt O15648). The experiment in a line: qHTS Validation Assay to Find Inhibitors of T. brucei phosphofructokinase (AID 485368). The following applies: outcome: dose series up to 57.5 µM. A digest of the protocol:
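Activity was normalized between 1x (1.25 nM) PFK wells as no inhibition and enzyme-free wells as full inhibition, from luminescence after ADP-Glo detection of ADP made from 0.5 mM F6P and 0.1 mM ATP over 45 min.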

The nature of assay [6]: Cytometric Cell-Based qHTS for Inhibitors of the mTORC1 Signaling Pathway in MEF (Tsc2-/-, p53-/-) Cells (AID 2660).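 Note: percent of cells above a phospho-rpS6 to PI ratio cutoff in each well; series mostly up to about 38 µM.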 A digest of the protocol: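 Percent of cells positive for normalized phospho-S6 staining is reported, with the cutoff set from rapamycin (7.5 nM) versus DMSO wells. Tsc2-/-, p53-/- MEFs received compound for 24 hrs.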
Assay [7] can be described thus: High Content Imaging Cell-Based qHTS for Inhibitors of the mTORC1 Signaling Pathway in MEF (Tsc2-/-, p53-/-) Cells (AID 2666). Note: potency is the fitted concentration of half-maximal effect. A digest of the protocol: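 Phospho-rpS6 (Ser235/236) immunofluorescence, normalized and scored as % positive cells using rapamycin and DMSO controls, was read in empty-vector Tsc2-/-, p53-/- MEFs after 24 h compound exposure at 37 C; propidium iodide counted cells.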

Assay [8] is described as follows: qHTS Validation Assay to Find Inhibitors of Chronic Active B-Cell Receptor Signaling (AID 485345; active = well fitted curve in the direction sought with a large enough effect in the main read-out, with a control signal flat, not every such curve was filed as active). A digest of the protocol: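 TMD8 ABC-DLBCL cells stably carrying doxycycline-inducible IkappaBalpha–green luciferase fusion plus unfused red luciferase; compounds 46 uM to 3 nM, 4 h at 37C with doxycycline. Corrected green/red luminescence ratio normalized to 10 uM MG-132 and basal cell wells; curves fitted.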

Assay [9] can be described thus: Validation screen for small molecules that induce DNA re-replication in MCF 10A normal breast cells (AID 463097). Note: nearly all actives have a fitted effect of over 60% in size. Note: potency is the fitted concentration of half-maximal effect. A digest of the protocol:
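DNA re-replication was detected as a rise in nuclei with elevated Hoechst fluorescence after a 48 hr compound exposure of MCF 10A cells at 37 C.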

Assay [10] can be described thus: Quantitative high throughput screen for delayed death inhibitors of the malarial parasite plastid, 96 hour incubation (AID 488745). Note: nearly all actives have a fitted effect of over 70% in size. Note: potency is the fitted concentration of half-maximal effect. A digest of the protocol:
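P. falciparum carrying an integrated firefly luciferase reporter, grown in erythrocytes (2% hematocrit, 0.1% parasitemia final) in RPMI 1640/0.5% Albumax, was exposed to compound for 96 h (two generations) at 37 C, 5% CO2. Luminescence decrease indicated growth inhibition.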

Records with an inconclusive call do not appear. Activity calls are given as the source filed them. Unless noted, calls come from the whole dose curve; as a rule, active = well fitted curve in the direction sought with a large enough effect; inconclusive = small, poorly fitted or top-dose-only effect, or another doubt; inactive = no such curve, though single readings can be large; an effect the other way counts as inactive or inconclusive.

DNA polymerase III PolC-type (Bacillus subtilis (strain 168)), sequence (P13267 whole entry, looked up): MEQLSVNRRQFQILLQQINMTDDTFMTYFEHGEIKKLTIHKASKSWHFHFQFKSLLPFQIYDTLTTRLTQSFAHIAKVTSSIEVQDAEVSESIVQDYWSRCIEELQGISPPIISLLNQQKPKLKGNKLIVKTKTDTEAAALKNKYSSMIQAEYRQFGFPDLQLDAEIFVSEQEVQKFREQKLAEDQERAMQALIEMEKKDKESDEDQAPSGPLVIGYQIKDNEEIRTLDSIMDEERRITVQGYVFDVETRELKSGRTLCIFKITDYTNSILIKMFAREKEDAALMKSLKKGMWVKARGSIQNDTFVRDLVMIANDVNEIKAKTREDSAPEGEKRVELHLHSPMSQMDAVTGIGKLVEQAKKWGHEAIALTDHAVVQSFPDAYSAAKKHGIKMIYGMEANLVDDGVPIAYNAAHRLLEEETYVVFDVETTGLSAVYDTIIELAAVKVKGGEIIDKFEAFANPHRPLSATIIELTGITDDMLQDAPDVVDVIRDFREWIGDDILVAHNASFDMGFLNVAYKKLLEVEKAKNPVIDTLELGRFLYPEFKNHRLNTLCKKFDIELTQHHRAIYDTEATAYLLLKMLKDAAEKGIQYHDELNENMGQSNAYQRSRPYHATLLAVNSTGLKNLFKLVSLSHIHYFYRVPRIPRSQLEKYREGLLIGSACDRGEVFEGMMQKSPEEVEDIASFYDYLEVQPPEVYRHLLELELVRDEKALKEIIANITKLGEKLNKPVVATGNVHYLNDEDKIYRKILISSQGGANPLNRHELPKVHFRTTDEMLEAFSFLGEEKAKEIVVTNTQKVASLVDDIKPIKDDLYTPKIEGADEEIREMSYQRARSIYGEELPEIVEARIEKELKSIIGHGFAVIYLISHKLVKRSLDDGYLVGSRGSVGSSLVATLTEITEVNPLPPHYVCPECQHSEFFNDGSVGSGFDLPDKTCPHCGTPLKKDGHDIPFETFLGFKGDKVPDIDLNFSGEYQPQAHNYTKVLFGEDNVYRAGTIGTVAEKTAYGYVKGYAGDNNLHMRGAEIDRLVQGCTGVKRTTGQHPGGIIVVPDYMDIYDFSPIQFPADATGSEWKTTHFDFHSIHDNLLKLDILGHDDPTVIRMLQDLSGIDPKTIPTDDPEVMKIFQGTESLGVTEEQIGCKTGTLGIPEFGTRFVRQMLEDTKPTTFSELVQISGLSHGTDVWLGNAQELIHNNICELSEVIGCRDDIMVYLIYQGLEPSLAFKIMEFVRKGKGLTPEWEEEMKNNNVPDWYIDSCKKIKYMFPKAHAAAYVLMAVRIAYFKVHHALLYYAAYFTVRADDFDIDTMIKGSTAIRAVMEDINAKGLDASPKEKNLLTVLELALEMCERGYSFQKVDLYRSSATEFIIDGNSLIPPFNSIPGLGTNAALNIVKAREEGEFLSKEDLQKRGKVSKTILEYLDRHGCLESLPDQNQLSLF
Ubiquitin carboxyl-terminal hydrolase 2 (Homo sapiens), sequence (O75604 whole entry, looked up): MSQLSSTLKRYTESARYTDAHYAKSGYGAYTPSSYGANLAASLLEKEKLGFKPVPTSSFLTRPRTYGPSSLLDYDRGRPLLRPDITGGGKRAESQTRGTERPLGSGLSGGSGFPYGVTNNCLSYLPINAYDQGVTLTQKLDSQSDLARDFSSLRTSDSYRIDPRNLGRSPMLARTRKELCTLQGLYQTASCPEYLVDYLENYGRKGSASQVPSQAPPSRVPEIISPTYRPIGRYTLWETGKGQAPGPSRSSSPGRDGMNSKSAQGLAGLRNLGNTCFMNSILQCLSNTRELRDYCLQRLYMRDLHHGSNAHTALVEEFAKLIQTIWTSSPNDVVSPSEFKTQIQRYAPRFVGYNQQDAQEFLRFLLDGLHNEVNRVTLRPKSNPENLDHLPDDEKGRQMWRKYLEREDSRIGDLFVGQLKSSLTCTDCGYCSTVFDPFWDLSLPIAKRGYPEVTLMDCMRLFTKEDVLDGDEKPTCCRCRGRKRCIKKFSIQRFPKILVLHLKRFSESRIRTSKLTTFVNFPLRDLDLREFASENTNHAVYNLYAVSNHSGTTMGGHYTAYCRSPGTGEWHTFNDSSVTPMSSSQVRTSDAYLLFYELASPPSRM
ATP-dependent 6-phosphofructokinase (Trypanosoma brucei brucei), sequence (O15648 whole entry, looked up): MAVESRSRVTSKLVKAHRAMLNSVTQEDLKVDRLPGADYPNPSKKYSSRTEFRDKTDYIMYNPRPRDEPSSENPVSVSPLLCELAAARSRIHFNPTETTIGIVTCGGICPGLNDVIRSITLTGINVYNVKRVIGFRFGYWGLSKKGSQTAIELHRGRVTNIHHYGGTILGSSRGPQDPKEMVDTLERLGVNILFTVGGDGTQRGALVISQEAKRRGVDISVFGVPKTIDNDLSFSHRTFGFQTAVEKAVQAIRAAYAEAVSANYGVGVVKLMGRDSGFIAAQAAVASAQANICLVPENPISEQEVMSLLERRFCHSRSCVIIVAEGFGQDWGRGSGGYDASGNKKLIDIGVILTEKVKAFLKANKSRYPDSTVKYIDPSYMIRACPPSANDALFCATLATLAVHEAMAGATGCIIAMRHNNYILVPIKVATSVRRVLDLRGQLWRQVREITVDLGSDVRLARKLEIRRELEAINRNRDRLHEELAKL
Beta-2 adrenergic receptor (Homo sapiens), sequence (P07550 whole entry, looked up): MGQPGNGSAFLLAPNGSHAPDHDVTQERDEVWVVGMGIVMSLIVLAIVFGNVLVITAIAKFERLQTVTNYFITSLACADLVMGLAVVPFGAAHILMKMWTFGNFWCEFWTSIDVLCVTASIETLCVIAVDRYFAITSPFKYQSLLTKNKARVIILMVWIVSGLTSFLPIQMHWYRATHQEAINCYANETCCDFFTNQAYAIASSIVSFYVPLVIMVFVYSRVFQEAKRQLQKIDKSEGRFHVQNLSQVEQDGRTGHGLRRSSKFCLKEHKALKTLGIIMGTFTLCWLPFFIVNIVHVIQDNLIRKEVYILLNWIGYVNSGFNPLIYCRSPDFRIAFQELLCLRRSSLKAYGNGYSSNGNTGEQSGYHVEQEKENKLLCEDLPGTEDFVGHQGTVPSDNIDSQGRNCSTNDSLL

On to `CC1=C(/C=C/C(C)=C/C=C/C(C)=C/C(=O)Nc2ccc(O)cc2)C(C)(C)CCC1`, for which, in assay [1], the Potency was 18.5 µM (active). Moreover, the outcome in [2], in assay [3], in assay [4] and in assay [5] was inactive.
Take `CC(=O)O[C@]1(C(C)=O)CC[C@H]2[C@@H]3C=C(Cl)C4=CC(=O)[C@@H]5C[C@@H]5[C@]4(C)[C@H]3CC[C@@]21C`: the compound was called inactive in [6], in assay [2], in assay [3], in assay [8], in assay [4] and in assay [5]. The Potency entry in assay [7] and in [1] was “inactive” each time.
`O=C(NCCN1CCOCC1)c1ccc(Cl)cc1`: the compound was classed as inactive in assay [6], in assay [2], in assay [3], in [8], in assay [4] and in [5]. The Potency entry in assay [7] and in assay [1] was “inactive” each time.
Consider `O=C1NCC2(CCN(CCc3ccccc3)CC2)O1`, for which the compound was classed as inactive in assay [6], in [2], in [3], in assay [8] and in assay [4]. Besides, the Potency entry in [7], in assay [1], in assay [9] and in assay [10] was “inactive” each time.
On to `CC(C)(C)c1ccc(C(O)CCCN2CCC(C(O)(c3ccccc3)c3ccccc3)CC2)cc1` (stereo not drawn), for which the Potency in [7] is 18.5 µM (active); in assay [1] it was 7.36 µM (active); in assay [9], 11.2 µM (active). Besides, the result in [2], in assay [3], in assay [8], in assay [4] and in [5] was inactive. In addition, the Potency result in assay [10] was “inactive”.
On to `CCCNC(=O)NS(=O)(=O)c1ccc(Cl)cc1`, for which the compound was classed as inactive in assay [6], in assay [2], in assay [3], in [8] and in [4]. Also, the Potency result in [7], in assay [1], in assay [9] and in [10] was “inactive” throughout.
Turning to `CCCCC1C(=O)N(c2ccccc2)N(c2ccccc2)C1=O`, the outcome in [6], in assay [2], in assay [3], in [8] and in [4] was inactive. For the same compound, the Potency entry in [7], in [1] and in assay [9] was “inactive” in each case.
Regarding `COC(=O)[C@@H]1[C@H]2C[C@H]3c4[nH]c5ccccc5c4CCN3C[C@@H]2CC[C@@H]1O`, the outcome in [6], in [2], in [3], in [4] and in [5] was inactive. The Potency result in assay [7], in assay [9] and in [10] was “inactive” each time.
For the compound `Clc1ccc(Cn2c(CN3CCCC3)nc3ccccc32)cc1`, the compound was classed as inactive in [6], in [2], in [3], in [8] and in assay [4]. Besides, the Potency result in [7], in assay [1] and in assay [9] was “inactive” each time.
`CC/C(=C(\c1ccccc1)c1ccc(OCCN(C)C)cc1)c1ccccc1`: the Potency in assay [9] is 17.8 µM (active); in assay [10] it was 13.1 µM (active). The compound was called inactive in assay [2] and in assay [5].
Turning to `C[N+](C)(C)CCCCCC[N+](C)(C)C`, the call in [6], in [2], in assay [3], in assay [8], in assay [4] and in assay [5] was inactive. The Potency result in assay [7], in [1], in [9] and in assay [10] was “inactive” each time.
In the case of `CC(C)OC(=O)C(C)(C)Oc1ccc(C(=O)c2ccc(Cl)cc2)cc1`, the outcome in [6], in assay [2], in assay [3] and in assay [4] was inactive. Moreover, the Potency entry in assay [7] and in assay [9] was “inactive” throughout.
On to `NCCS`, for which the result in [6], in assay [2], in assay [3], in assay [8], in [4] and in assay [5] was inactive. Also, the Potency entry in assay [7], in [1], in assay [9] and in assay [10] was “inactive” in each case.
In the case of `CCn1cc(C(=O)O)c(=O)c2ccc(C)nc21`, the outcome in assay [6], in assay [2], in [3], in assay [8], in assay [4] and in [5] was inactive. The Potency result in [7] and in assay [1] was “inactive” each time.
In the case of `O=c1c(-c2ccc(O)cc2)coc2cc(O)ccc12`, the call in assay [6], in assay [2], in assay [3] and in assay [4] was inactive. The Potency entry in assay [7], in [1] and in assay [9] was “inactive” each time.
Regarding `COc1cccc(-c2cc(=O)c3ccccc3o2)c1N`, the compound was called inactive in [6], in [2], in assay [3], in assay [8] and in [4]. For the same compound, the Potency entry in [7] and in assay [1] was “inactive” each time.
Regarding `CC(=O)CCCCn1c(=O)c2c(ncn2C)n(C)c1=O`, the outcome in assay [6], in assay [2], in assay [3], in assay [8], in assay [4] and in assay [5] was inactive. For the same compound, the Potency result in [7], in assay [1], in assay [9] and in assay [10] was “inactive” throughout.
Regarding `NC(N)=Nc1nc(CSCC/C(N)=N/S(N)(=O)=O)cs1`, the compound was called inactive in assay [6], in [2], in assay [3], in [8] and in assay [4]. The Potency entry in assay [7], in assay [1], in assay [9] and in [10] was “inactive” in each case.
